# Screening results from PubChem.
# MBD2 DNA inh: inhibitors of MBD2 binding to methylated DNA, primary screen, biochemical, TR-FRET, DNA-binding domain, human | actives 0.31% (n = 370,000) | Methyl-CpG-binding domain protein 2 (Homo sapiens), Q9UBB5 | MBD2 binding to methylated oligonucleotide | AID 686964, 2013 | inhibition, % at 4.4 µM; in the data active = inhibition above about 13%
# PRMT1 FP inh: PRMT1 methyltransferase inhibitors, primary screen, biochemical, fluorescence polarization | recombinant PRMT1, activity-based probe fluorescence polarization | AID 652257, 2013 | actives 1.3% (n = 370,000) | Protein arginine N-methyltransferase 1 (Homo sapiens), Q99873 | inhibition, % at 2.79 µM;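 active = inhibition above about 21% made by adding two undisclosed values, limit read from the data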
# Target sequence (Q99873 whole entry, looked up): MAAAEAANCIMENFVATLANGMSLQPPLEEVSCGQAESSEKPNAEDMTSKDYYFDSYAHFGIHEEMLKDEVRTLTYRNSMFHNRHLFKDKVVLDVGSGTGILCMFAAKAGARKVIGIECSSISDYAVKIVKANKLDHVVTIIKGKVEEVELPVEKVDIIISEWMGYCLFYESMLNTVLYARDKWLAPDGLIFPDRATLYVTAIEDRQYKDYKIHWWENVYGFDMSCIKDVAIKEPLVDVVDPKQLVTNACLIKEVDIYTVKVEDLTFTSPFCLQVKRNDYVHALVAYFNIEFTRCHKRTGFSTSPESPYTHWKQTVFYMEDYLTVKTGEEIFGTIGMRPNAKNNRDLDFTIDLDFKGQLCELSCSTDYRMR
# UHRF1 binding: UHRF1 methylated DNA binding inhibitors, primary screen, counter-screen for MBD2 inhibitor project, biochemical, TR-FRET, human UHRF1, single concentration; E3 ubiquitin-protein ligase UHRF1 (Homo sapiens), Q96T88; actives 0.75% (n = 370,000); AID 687016, 2013; inhibition, % at 4.4 µM; UHRF1 binding to methylated oligo; in the data active = inhibition above about 21%;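 note: UHRF1 SRA domain binding a hemimethylated CpG hairpin DNA probe; 0% = median of test compound wells and 100% = reference inhibitor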
# PfG6PD inh: PfG6PD enzyme inhibitors, primary screen, biochemical, fluorescence intensity, uHTS; glucose-6-phosphate dehydrogenase-6-phosphogluconolactonase (Plasmodium falciparum 3D7); PfGluPho enzyme, NADPH resazurin-diaphorase fluorescence; inhibition, % at 20 µM; actives 0.78% (n = 350,000); AID 504690, 2011;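 active = inhibition reaching at least a set limit at 20 µM in the primary screen, cut at about 59% in these data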;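 note: 0% = DMSO wells with substrate and 100% = DMSO wells lacking glucose-6-phosphate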
# PfM18AAP inh: PfM18AAP inhibitors, malaria aminopeptidase, primary screen, biochemical, QFRET, recombinant enzyme | M18 aspartyl aminopeptidase (Plasmodium falciparum 3D7) | H-Glu-NHMec fluorogenic cleavage | inhibition, % at 7.35 µM | actives 1.2% (n = 290,000) | AID 1822, 2009;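 active = inhibition above the campaign mean inhibition over all tested compounds plus 3 SD, cut at about 28% in these data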;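 note: 0% = plate median of test compound wells and 100% = 2 mM ZnCl2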
# PRMT1 inh conf: PRMT1 methyltransferase inhibitors, confirmation, biochemical, fluorescence polarization, triplicate | shares compounds with PRMT1 FP inh | recombinant His-PRMT1, activity-based probe fluorescence polarization | inhibition, % at 2.79 µM | actives 42% (n = 3,300) | AID 687036, 2013;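 active = mean inhibition across replicates above the hit cutoff derived for the earlier primary screen, cut at about 22% in these data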
# The depositor's hits bear a star; x = not tested or not shown. A selection: hits, their analogues and other compounds. The true share with any hit is near 3.3%.
SMILES,MBD2 DNA inh,PRMT1 FP inh,UHRF1 binding,PfG6PD inh,PfM18AAP inh,PRMT1 inh conf
COc1ccc(NC(=O)C2CC(=O)n3cnnc3S2)cc1 (stereo not drawn),-4,74*,-2,-2,-32,79*
COc1cccc(NC(=O)C2CC(=O)n3cnnc3S2)c1 (stereo not drawn),-1,79*,-1,2,1,61*
COC(=O)C1CN(CCc2ccccc2)CCS(=O)(=O)N1Cc1ccc(OC)cc1 (stereo not drawn),3,6,0,x,x,x
Cc1ccc(CNC(=O)c2c(-c3ccccc3)sc3ccccc23)o1,3,39*,7,-1,x,1
CCOC(=O)N1CCN(C(=O)C[C@@H]2C(=O)N(CCc3ccc(Cl)cc3)/C3=C/CCCCC[C@@]32C(=O)OCC)CC1,0,0,0,x,x,x
CC1=CC(C)(C)Nc2ccc(OC(=O)C(C)N3C(=O)c4ccccc4C3=O)cc21 (stereo not drawn),-1,1,3,39,-7,x
O=C(CSc1nccc(-c2cccs2)n1)Nc1cccc(Cl)c1Cl,-1,1,1,8,-7,x
CCN1CC=C2C(C#N)=C(N)C(C#N)(C#N)C(CCc3ccccc3)C2C1 (stereo not drawn),-9,49*,-8,19,11,25*
Cn1nc([N+](=O)[O-])c(C(C#N)c2ccccn2)c(Cl)c1=O (stereo not drawn),-6,19,-2,46,4,x
COc1ccc(C=C2SC(=S)N(CCCN3CCOCC3)C2=O)c(OC)c1,-2,21,-12,-6,x,x
Cc1ccc(CNC(=O)CC(C)S(=O)(=O)c2ccc3c(c2)NC(=O)CS3)o1 (stereo not drawn),-4,44*,0,19,-26,15
COc1cccc(/C=C2\CC3(OC(=O)C(C)(C)C)CCCN2C3)c1 (stereo not drawn),-4,-2,-1,x,x,x
COC(=O)/C=C\C(C#N)(C#N)N=Cc1ccc(OC)cc1,-1,5,0,24,x,x
CC(/C=C/c1ccc(C)o1)=C\C(=O)O,-2,30*,0,29,-15,12
COc1cc2ccccc2cc1C(=O)O,-5,1,5,5,10,x
CCCN(CCC)S(=O)(=O)c1ccc(C(=O)NCc2n[nH]c(=S)n2-c2ccc(Cl)c(Cl)c2)cc1,-2,29*,-1,18,-2,14
C[C@H](CO)N1C[C@H](C)[C@@H](CN(C)C(=O)Nc2ccc(C(F)(F)F)cc2)OCc2cn(nn2)CCCC1=O,1,5,1,x,x,x
COc1sc(SC)cc1/C=N/NC(=O)c1ccncc1,5,38*,3,12,13,-1
CS(=O)(=O)c1ccc(S(=O)CC(=O)OCc2ccccc2)c([N+](=O)[O-])c1 (stereo not drawn),-3,66*,-6,29,11,34*
COc1cc(/C=N/n2c(-c3cc(-c4ccccc4)n[nH]3)n[nH]c2=S)ccc1OCc1ccccc1,5,26*,4,x,x,-1
Nc1c(S(=O)(=O)c2ccccc2)c2nc3ccccc3nc2n1Cc1ccco1,0,33*,-2,10,16,2
COC(=O)[C@]12C[C@H](CC(=O)NCCC(C)C)C(=O)N(Cc3ccccc3)C1=C[C@H](COCc1ccccc1)O[C@@H]2C,0,3,-1,x,x,x
O=C(CN1CCCC1)NCC12CC3CC(CC(C3)C1)C2,-4,-4,0,-14,-6,x
CC#CC(=O)N1CCC(Oc2cccc(C(=O)NCc3ccccn3)c2)CC1,-1,74*,0,9,-2,2
COC(=O)c1cc2c(c3c4cc(F)ccc4n(S(=O)(=O)c4ccc(C)cc4)c13)C(=O)N(Cc1ccc(C(F)(F)F)cc1)C2,-4,0,-1,x,x,x
SMILES,MBD2 DNA inh,PRMT1 FP inh,UHRF1 binding,PfG6PD inh,PfM18AAP inh,PRMT1 inh conf
FC(F)Sc1ccc(Nc2ncnc3nc[nH]c23)cc1,8,35*,3,11,-3,20
CCOc1ccc(N2C(=O)CC(NC3CCN(C(=O)c4cccs4)CC3)C2=O)cc1 (stereo not drawn),10,89*,3,7,-13,-3
CC(=O)c1c(C)oc2ccc(NS(=O)(=O)c3ccc(O)c(C(=O)O)c3)cc12,2,7,4,-34,21,x
N#Cc1c(SCC(=O)Nc2nc3ccccc3s2)sc2c(O)cc(=O)[nH]c12,13,52*,16,12,x,7
Cc1nc2sc(C(c3ccco3)N3CCc4ccccc4C3)c(O)n2n1 (stereo not drawn),-3,45*,8,42,2,15
Cc1ccc(OCCCOc2ccc(Cl)cc2Cl)c([N+](=O)[O-])n1,-7,-1,0,x,x,x
CCN(CC)C(=O)c1sc2nc(-c3cccs3)cc(-c3cccs3)c2c1N,1,57*,-4,44,6,13
CSc1nc(SCC(=O)NCc2ccco2)c2c3c(sc2n1)COC(C)(C)C3,-2,38*,5,-3,5,7
CC(C)(C)OC(=O)/C=C/[C@@H](CC1CCCC1)Sc1ccc(C(C)(C)C)cc1,1,0,2,x,x,x
CCCS(=O)(=O)c1c(S(=O)(=O)CCC)c2c(N)cccn2c1C(=O)c1ccc(F)cc1,0,26*,1,43,-33,7
CCNc1nc(NCC)n2c(SCC(=O)Nc3ccc(Br)cc3F)nnc2n1,1,37*,2,39,x,15
CCc1sc(C(=O)N(CCCOC)c2c(N)n(CC(C)C)c(=O)[nH]c2=O)cc1C,3,4,1,6,x,x
Cc1ccc(Nc2ccc(N)cc2S(=O)(=O)O)cc1,-1,33*,3,9,-15,9
O=C(CSc1nnc(COc2ccccc2)n1Cc1ccco1)NCc1ccco1,1,29*,11,9,-22,13
COc1cc(NC(=O)CSc2ncnc3sc4c(c23)CCCC4)c(C(=O)O)cc1OC,0,32*,1,-2,28,7
CC(C)(C)OC(=O)/C=C/[C@H](CCCCl)Sc1ccc(C(C)(C)C)cc1,-2,-1,1,x,x,x
O=c1cc(O)cc2n1CCC2,-3,-5,1,x,x,x
CSc1nnc(-c2ccccc2)c(-c2ccccc2)n1,2,0,3,-16,3,x
CCCC(=O)N(c1ccc2oc(C)c(C(C)=O)c2c1)S(=O)(=O)c1ccc(C(=O)O)cc1,4,1,0,-8,5,x
